Only some compounds are listed: those with a hit (about 2.2% of all), similar ones and a draw of the others.
Insulin prom up: MIN6 insulin promoter up-regulation; MIN6 insulin promoter-GFP reporter, high-content imaging; stronger effect = higher value; z-score at 5 µM; 190,000 tested, 0.3% active; AID 1625;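 active means z-score above 3 at 5 µM with at least 500 cells counted in the well; inconclusive means wells under 500 cells, flagged as cytotoxic or low count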
Redox H2O2 prof: compounds producing H2O2 with reducing agent – biochemical, NIH compound library profiling, artefact control for MLSCN library redox annotation, primary screen; DTT-dependent redox cycling H2O2, phenol red/HRP absorbance; 100% = 100 µM peroxide control, 0% = buffer; activation, % at 10 µM; 200,000 tested, 0.03% active; AID 878;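 active means activation of at least 50% relative to the plate's high and low controls in the primary single-dose screen; inactive means activation below 50%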;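 further: compound incubated with DTT at 0.8 mM final as the reducing agent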
p47phox inh: inhibitors of human p47phox binding | P14598 | p47phox/p22phox peptide binding, fluorescence polarization, 2 h | inhibition, % at 24.7 µM | 220,000 tested, 0.53% active | AID 1274;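 active means inhibition above about 30%, limit read from the data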;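 further: 0% = p47phox with labelled peptide and 100% = labelled peptide alone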
Target sequence (P14598 whole entry, looked up): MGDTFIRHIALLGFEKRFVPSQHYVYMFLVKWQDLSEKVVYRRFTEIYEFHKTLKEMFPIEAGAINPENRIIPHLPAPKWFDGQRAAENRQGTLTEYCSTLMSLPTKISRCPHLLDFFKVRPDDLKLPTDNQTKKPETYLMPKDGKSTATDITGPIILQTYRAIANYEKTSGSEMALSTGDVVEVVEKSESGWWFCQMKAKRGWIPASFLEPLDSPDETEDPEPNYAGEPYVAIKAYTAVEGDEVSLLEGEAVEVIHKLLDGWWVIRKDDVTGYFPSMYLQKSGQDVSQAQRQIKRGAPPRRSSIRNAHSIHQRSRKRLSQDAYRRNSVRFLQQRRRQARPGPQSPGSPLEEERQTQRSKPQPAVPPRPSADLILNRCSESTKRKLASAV
Efa HMGR inh: E. faecalis class II HMG-CoA reductase inhibition; AID 1066; 190,000 tested, 0.41% active; purified E. faecalis HMGR, NADPH absorbance 340 nm kinetic; inhibition, % at 10 µM;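 active means inhibition above a set limit, the median over all tested compounds plus 3 SD, cut at about 9.5% in these data; inconclusive means no clear call, values can overlap the other calls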;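 further: enzyme runs in reverse so mevalonate oxidation gives rising NADPH absorbance; 0% = complete reaction with DMSO and 100% = background rate lacking mevalonate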
Autophagy mod: modulators of autophagy; MEF GFP-LC3 puncta imaging; test concentration mostly 10 µM; calls only at 10 µM (by protocol); 190,000 tested, 0.98% active;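 active means percentage of spot-positive cells more than 3 SD above its plate mean, without a fluorescence outlier flag or 80% toxicity; inconclusive means no clear call, values can overlap the other calls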;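 further: spot-positive cell cutoff set from DMSO-treated cells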
Arbovirus anti: antivirals against arbovirus infection; arbovirus infection cell-based antiviral screen; inhibition, % at 10 µM; 200,000 tested, 0.37% active; AID 1251; in the data active means inhibition above about 30%
* marks the source's active call; other numbers are inactive results; i = inactive; ? = inconclusive; . = no result given; + = active, no number; ! = not confirmed by another sample.

SMILES | Insulin prom up | Redox H2O2 prof | p47phox inh | Efa HMGR inh | Autophagy mod | Arbovirus anti
C#CCNC(=O)C1=C[C@@H](C2CC2)[C@H](CCCO)[C@@H](OCC)O1 | -0.26 | 0 | 1 | 0 | i | 2
O=C(Nc1ccc2nc(SCc3ccc(Cl)cc3)sc2c1)c1ccccc1C(=O)N1CCOCC1 | -0.87 | -6 | -5 | 5 | + | -19
CCCC(=O)Nc1cc(=O)n(C)c(=O)n1C | 1.1 | -1 | 60* | -1 | i | 4
COc1cc2oc(-c3ccc(O)cc3)cc(=O)c2c(OC)c1O | 0.57 | . | 7 | . | . | .
CCN(CC)CCOc1ccc(Br)cc1 | -0.32 | 2 | 2 | 3 | i | -6
CCOc1ccc(NC(=O)C2(c3ccc(OC)c(OC)c3)CCCC2)cc1 | -0.27 | 1 | 1 | -1 | i | -1
C=CCOc1ccccc1CNCCNC(=O)c1nonc1N | 0.12 | 0 | -1 | -3 | + | -2
CC(C)(C#N)NC(=O)C(=O)c1c(-c2ccccc2)cc2ccccn12 | -0.68 | . | -6 | . | . | .
CCN(CC)C(=O)CSc1nc2cc3c(cc2c(=O)n1Cc1ccco1)OCO3 | -0.42 | 0 | -5 | 0 | i | -9
O=C(/C=C/c1ccco1)Nc1scc(-c2ccccc2)c1C(=O)O | 0.36 | . | -31 | . | . | .
CCOC(=O)c1cccc(-n2c(C)nc3ccccc3c2=O)c1 | -0.44 | 0 | 3 | -3 | i | 5
CCN(CC)C(=O)Cn1c(=O)c2ccccc2n2c(=S)sc(-c3cccc(C)c3)c12 | 1.4 | 1 | -73 | -2 | + | -24
O=C(N/N=C\c1cn(-c2ccccc2)nc1-c1ccccc1)c1ccc(Br)o1 | 3.2* | -4 | -20 | -2 | i | -11
O=C1C=CC(=O)N1N(c1ccccc1)c1ccccc1 | 0.16 | 0 | 9 | -5 | i | -14
O=C(Cn1c(=O)c2c(ncn2Cc2ccccc2)n(Cc2ccccc2)c1=O)NC1CC1 | -0.07 | -5 | -10 | 0 | i | -9
Oc1ccc(Nc2nc(NCC3CCCO3)c3ccccc3n2)cc1 (centres undefined) | ? | 2 | -9 | -11 | i | 41*
CCCCN(CCCC)CC(O)COc1ccccc1Br (centres undefined) | -0.41 | 0 | 3 | -6 | i | 39*
CN1/C(=C\C=Nc2ccc3ccccc3c2)C(C)(C)c2ccccc21 | 0.58 | 1 | -29 | -2 | + | 24
CC(=O)c1ccccc1OC(=O)CCN1C(=O)c2ccccc2C1=O | 0.87 | 0 | 2 | 13* | i | -3
O=c1nc(N/N=C/c2c[nH]c3ccccc23)cn[nH]1 | 0.21 | . | -16 | . | . | .
COc1ccccc1-n1cnc2c(c1=O)c1nc3ccccc3nc1n2-c1ccc(C)c(C)c1 | -0.56 | 1 | 35* | -6 | i | -8
O=C1/C(=N\S(=O)(=O)c2cccs2)C([n+]2ccc(CCCc3ccccc3)cc2)=C([O-])c2ccccc21 | -0.95 | . | 14 | . | . | .
O=C(O)CCc1cc(I)c(Oc2ccc(O)c(I)c2)c(I)c1 | -0.49 | . | -93 | . | . | .
N#Cc1c2c(c(-n3cnc4ccccc43)n3c1nc1ccccc13)CCC2 | 4.8* | 2 | -22 | -1 | i | 0
N[C@@H](Cc1cc(I)c(Oc2ccc(O)c(I)c2)c(I)c1)C(=O)O | . | -1 | -77 | -3 | i | 47*!
SMILES | Insulin prom up | Redox H2O2 prof | p47phox inh | Efa HMGR inh | Autophagy mod | Arbovirus anti
O=C(O)CCCCCCC1C(=O)NC(=O)N1CCC(O)C1CCCCC1 (centres undefined) | . | 0 | -15 | 17* | i | -3
CCOc1ncccc1C(=O)OCC(=O)N(CC)c1ccccc1 | 0.11 | 0 | -4 | -1 | + | -6
CCOC(=O)c1c(NC(=O)CSc2nc3cc(Cl)ccc3c(=O)n2Cc2ccco2)sc(C(=O)N(C)C)c1C | -0.55 | 0 | -76 | 2 | i | -19
CCOc1c(Cl)cc(CNCC(O)c2ccccc2)cc1OC (centres undefined) | 0.07 | -1 | -9 | -1 | + | 28
C/C(CC(=O)NCc1ccco1)=N\NC(=O)C(c1ccccc1)c1ccccc1 | . | -1 | -17 | -4 | i | -1
Cc1cccc(NC(=O)CN2C(=O)N/C(=C/c3cc(C)n(-c4ccncc4)c3C)C2=O)c1 | -0.09 | 0 | 46* | -5 | i | -8
CS(=O)(=O)N1CCC(Oc2ccccc2C(=O)N2CCN(CC3CC3)CC2)CC1 | . | -1 | -3 | -3 | i | -4
O=C(N/N=C/c1ccco1)c1cc(-c2cccc3ccccc23)n[nH]1 | -1.1 | 2 | -41 | 0 | i | -4
Cc1cccc(NC(=O)Nc2ccc(C#N)cc2)n1 | 3.4* | 0 | -13 | -6 | i | 8
Cc1ccc2[nH]c(=O)c(CN(Cc3cccnc3)Cc3nnnn3CCN3CCOCC3)cc2c1 | . | 4 | 5 | -2 | i | 12
CCN(C(=O)Cn1c(=O)n(-c2cc(OC)c(OC)c(OC)c2)c(=O)c2ccccc21)c1cccc(C)c1 | . | 0 | 6 | 4 | i | 1
Oc1ccccc1CNc1ccc2c(c1)OCCO2 | -0.14 | 0 | -4 | 5 | i | -5
Cc1cc(C)nc(Nc2n[nH]c(-c3ccccc3C)n2)n1 | 0.27 | 0 | -7 | -5 | + | -5
C/C=C/C(=O)OCC(=O)Nc1cccc(S(=O)(=O)NC2=NCCCCC2)c1 | -0.91 | -1 | -3 | -4 | i | 11
Cc1cccc(OCC(=O)NNC(=O)CCc2ccccc2)c1 | 0.13 | -1 | 2 | 53* | i | -2
Cc1cc(NC(=O)CSc2nnc(-c3ccco3)o2)no1 | 0.95 | -2 | -5 | -2 | i | 2
O=C(NNC(=S)NC1CCCCC1)c1cccs1 | -0.19 | -1 | -2 | -4 | i | 6
O=C(O)CCN1C(=O)/C(=C/c2ccc(-c3nc4ccccc4s3)o2)SC1=S | 0.33 | -3 | 8 | 6 | i | 42*
CC1CCCCC1NC(=O)COC(=O)COc1ccccc1Cl (centres undefined) | 0.48 | 0 | -1 | 0 | i | 1
COc1ccc(/C=C/c2nc(-c3ccccc3O)n[nH]2)cc1OC | -0.13 | 0 | -30 | -2 | i | 30*
Cc1ccc(C(=O)NCc2ccco2)cc1S(=O)(=O)Nc1cccc(Cl)c1 | 0.46 | 3 | -7 | -3 | i | 2
O=C(COC(=O)c1ccc2c(c1)C(=O)N(c1cccc3ncccc13)C2=O)c1ccc(Cl)cc1 | 0.5 | 0 | 56* | -2 | i | 4

Screening data deposited in PubChem BioAssay by several laboratories.
